From PubChem
hcDAF-12 act: activates DAF-12 receptor from parasite H. contortus | HEK293 hcDAF-12 lit1-tk-luc reporter, luminescence; 0% DMSO, 100% Δ7-dafachronic acid | activation, % at 6.8 µM | 370,000 tested, 1.4% active;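 active = activation above the mean of all tested compounds plus 3 SD, cut at about 5.5% in these data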
DAX1 inh: inhibitors of DAX1 repression of SF-1 activated StAR promoter; HEK293T StAR-luciferase reporter, SF-1/DAX-1 repression relief; inhibition, % at 6.8 µM; 370,000 tested, 1.1% active; AID 652010;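 active = inhibition above the mean over all tested compounds plus 3 SD, cut at about 3.6% in these data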;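 note: higher inhibition means more luminescence from relief of DAX-1 repression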
hgDAF12 agonist: activates the H. glycines DAF-12 receptor ligand-binding domain | HEK293 GAL4-hgDAF12 UAS-luciferase reporter, agonist luminescence; normalized to butyrate control | activation, % at 6.8 µM | 370,000 tested, 1.8% active;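 active = activation above a cutoff set at the mean of all screened compounds plus 3 SD, cut at about 10% in these data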
ssDAF12 agonist: activators of S. stercoralis DAF-12 nuclear receptor; HEK293 ssDAF-12/GRIP1 lit1-tk-luc reporter, luminescence; % of 3 µM dafachronic acid response; activation, % at 6.8 µM; 370,000 tested, 1% active;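 active = activation above the mean over all tested compounds plus 3 SD, cut at about 0.9% in these data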
SMARCA2 act: increases SMARCA2 function in MMTV reporter cells; MG213 cells, MMTV-luciferase reporter, dexamethasone, overnight; activation, % at 9.1 µM; 370,000 tested, 1% active; AID 652017; in the data active = activation above about 7.8%
LXRb hcDAF ctr: LXR-beta agonism as hcDAF-12 counter-screen. HEK293 Gal4-LXR tk-luc reporter, luminescence, 24 h; normalized: DMSO 0%, positive control 100%. shares compounds with hcDAF-12 act. activation, % at 6.8 µM. 3,400 tested, under 10 active;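 active = mean percent activation of the reporter above a cutoff set as the average over tested compounds plus their standard deviation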
Target sequence (P55055 whole entry, looked up, the tested form may be a part): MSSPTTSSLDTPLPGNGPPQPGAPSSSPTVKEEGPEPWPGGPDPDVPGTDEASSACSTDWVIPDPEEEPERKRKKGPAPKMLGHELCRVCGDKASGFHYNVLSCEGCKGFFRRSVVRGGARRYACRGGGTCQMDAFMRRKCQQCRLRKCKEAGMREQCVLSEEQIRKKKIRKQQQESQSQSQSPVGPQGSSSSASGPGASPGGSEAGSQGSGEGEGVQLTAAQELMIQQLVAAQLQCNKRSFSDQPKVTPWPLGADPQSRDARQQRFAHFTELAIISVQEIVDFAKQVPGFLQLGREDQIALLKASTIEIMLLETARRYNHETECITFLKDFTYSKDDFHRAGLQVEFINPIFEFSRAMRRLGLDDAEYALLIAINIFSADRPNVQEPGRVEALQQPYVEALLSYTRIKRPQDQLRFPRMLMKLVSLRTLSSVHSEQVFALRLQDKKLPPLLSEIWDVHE
hcDAF12 ag: hcDAF-12 agonism, confirmation assay; shares compounds with hcDAF-12 act; HEK293 hcDAF-12 lit1-tk-luc reporter, luminescence; % of Δ7-dafachronic acid response; activation, % at 6.8 µM; 3,400 tested, 61% active; AID 743032;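 active = mean activation across triplicate tests above the threshold derived from the earlier primary screen, cut at about 5.5% in these data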
hgDAF12 ag: confirmation of H. glycines DAF-12 agonists. AID 743050. HEK293 GAL4-hgDAF12 luciferase reporter, agonist mode; percent of butyrate response. activation, % at 6.8 µM. 3,300 tested, 80% active. shares compounds with hgDAF12 agonist;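 active = mean activation over triplicate wells above the hit cutoff derived from the earlier primary screen, cut at about 11% in these data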
LXR ag 2: counter-screen for DAF-12 agonists: agonists of human LXR-beta. shares compounds with hgDAF12 agonist. HEK293 Gal4-LXR luciferase reporter, 24 h. activation, % at 6.8 µM. 3,300 tested, under 10 active;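 active = mean activation of the triplicate above a set limit carried over from the primary screen, none filed active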
Each line names hits and unclear results; the compound was inactive in the other large screens (follow-up assays come after a bar, where shown). In the library only some 4.2% were active in any assay of this set; here they are far more common.

CCC(=O)Nc1ccc2oc(-c3cccc(C)c3)nc2c1	hcDAF-12 act 6.9, DAX1 inh 4.2, hgDAF12 agonist 15 | LXRb hcDAF ctr inactive | hcDAF12 ag 7.9 | hgDAF12 ag 16 | LXR ag 2 inactive
O=C1/C(=C\c2cccs2)Sc2ccc3ccccc3c21	hcDAF-12 act 22, DAX1 inh 4.0, hgDAF12 agonist 16, ssDAF12 agonist 6.4 | LXRb hcDAF ctr inactive | hcDAF12 ag 19 | hgDAF12 ag 31 | LXR ag 2 inactive
Cc1ccccc1-c1nnc(-c2ccccc2)o1	hcDAF-12 act 7.8, hgDAF12 agonist 14 | LXRb hcDAF ctr inactive | hcDAF12 ag 9.3 | hgDAF12 ag 17 | LXR ag 2 inactive
Nc1ccccc1C(=O)NCc1ccc(F)cc1	none
CC(C)C(=O)N1CCCCCCN1C(=O)C(C)C	hcDAF-12 act 7.8 | LXRb hcDAF ctr inactive | hcDAF12 ag inactive
Cc1cc2nc(-c3ccc[nH]c3=O)[nH]c2cc1C	hcDAF-12 act 7.6, hgDAF12 agonist 15, ssDAF12 agonist 1.2 | LXRb hcDAF ctr inactive | hcDAF12 ag 7.9 | hgDAF12 ag 12 | LXR ag 2 inactive
COc1ccc2oc(=O)c(-c3nnc(N)s3)cc2c1	none
O=C(Nc1ncccc1O)c1ccc(Oc2ccccc2)cc1	hcDAF-12 act 6.8, DAX1 inh 3.8, hgDAF12 agonist 19 | LXRb hcDAF ctr inactive | hcDAF12 ag 5.8 | hgDAF12 ag 26 | LXR ag 2 inactive
O=C(NCCCn1ccnc1)Nc1ccc(Cl)cc1	none
C[C@@H]1COc2cc(Br)ccc2S(=O)(=O)N1Cc1cn(Cc2ccc(Br)cc2)nn1	none
O=C(O)c1ccccc1NC(=S)NC(=O)c1sc2ccccc2c1Cl	none
C[C@H]1CN([C@@H](C)CO)S(=O)(=O)c2ccc(C#Cc3cccnc3)cc2O[C@@H]1CN(C)C(=O)Nc1ccc2c(c1)OCO2	none
CC(C)Cn1c(C(C)C)nc([N+](=O)[O-])c1S(=O)(=O)c1ccc(F)cc1	none
O=C(Nc1cccc2ccccc12)c1ccco1	none
Cc1ccc(C)c(NC(=O)c2cc3ccccn3n2)c1	hcDAF-12 act 7.8, DAX1 inh 3.6, hgDAF12 agonist 21 | LXRb hcDAF ctr inactive | hcDAF12 ag inactive | hgDAF12 ag 18 | LXR ag 2 inactive
COc1ccc(NC(=O)n2ncc3c(C)cccc32)cc1	hcDAF-12 act 12, hgDAF12 agonist 14 | LXRb hcDAF ctr inactive | hcDAF12 ag 11 | hgDAF12 ag 21 | LXR ag 2 inactive
Cn1c(CC(=O)Nc2ccccc2)nnc1SCC(=O)NC1=NCCS1	hcDAF-12 act 7.6 | LXRb hcDAF ctr inactive | hcDAF12 ag inactive
Cc1cccc(N/C=C/C(=O)c2ccc(Cl)cc2)c1	hcDAF-12 act 6.6, hgDAF12 agonist 14 | LXRb hcDAF ctr inactive | hcDAF12 ag 6.9 | hgDAF12 ag 22 | LXR ag 2 inactive
O=C(O)c1cc(OCc2ccccc2)cc(OCc2ccccc2)c1	none
COc1ccc(C(=O)NCCNC(=O)c2ccc(OC)cc2)cc1	none
O=C(CCc1ccccc1)N[C@H]1[C@@H](OC(=O)c2ccco2)CCC[C@@]12C(=O)N(Cc1ccccc1)c1ccccc12	none
COc1ccc(S(=O)(=O)Nc2ccc(F)c(F)c2)cc1C(=O)N1CCOCC1	none
O=C(Nc1nc2ccccc2[nH]1)c1cccc(F)c1	hcDAF-12 act 13, hgDAF12 agonist 17, ssDAF12 agonist 2.3 | LXRb hcDAF ctr inactive | hcDAF12 ag 12 | hgDAF12 ag 18 | LXR ag 2 inactive
O=C(COc1ccccc1)N1CCc2ccccc21	hcDAF-12 act 8.5, hgDAF12 agonist 14 | LXRb hcDAF ctr inactive | hcDAF12 ag 6.4 | hgDAF12 ag 12 | LXR ag 2 inactive
COc1ccc(-c2nnc(SCC(N)=O)n2N)cc1	none
COc1ccc(C(=O)Nc2cccc(/C(C)=N/NC(=O)c3ccc([N+](=O)[O-])c(C)c3)c2)cc1OC	none
Cc1cccc(/C=N/c2sc3c(c2C#N)CCN(Cc2ccccc2)C3)c1O	hcDAF-12 act 13.6 | LXRb hcDAF ctr inactive | hcDAF12 ag 6.7
CC(C)[C@@H](C(=O)N[C@@H](CCc1ccc(O)cc1)C(=O)O)N(C)C(=O)[C@H](CO)NC(=O)[C@@H](O)[C@H](N)CCCCCCCCl	none
CC1=NC(=O)C(N=Nc2cccc(C(=O)O)c2)N1c1ccccc1 (stereo unspecified)	hcDAF-12 act 10, hgDAF12 agonist 16, ssDAF12 agonist 1.5 | LXRb hcDAF ctr inactive | hcDAF12 ag 13 | hgDAF12 ag 16 | LXR ag 2 inactive
Cc1ccc(-c2nnc(-c3ccccc3Br)o2)cc1	hcDAF-12 act 15, hgDAF12 agonist 20, ssDAF12 agonist 1.8 | LXRb hcDAF ctr inactive | hcDAF12 ag 10 | hgDAF12 ag 20 | LXR ag 2 inactive
Cc1csc(NC(=O)c2ccc3nc[nH]c3c2)n1	hcDAF-12 act 9.8, hgDAF12 agonist 20 | LXRb hcDAF ctr inactive | hcDAF12 ag inactive | hgDAF12 ag 20 | LXR ag 2 inactive
COC(=O)[C@]12C[C@H](CC(=O)NCCc3ccccc3OC)C(=O)N(Cc3ccc(Cl)cc3Cl)C1=C[C@H](C1CCCC1)O[C@@H]2C	none
Cc1ccc(-c2cc(-c3nnc(SCC(=O)NC4CCCCC4)n3N)[nH]n2)cc1	none
O=C(Cn1nnc(-c2ccc(N3CCOCC3)cc2)n1)c1ccccc1	none
Cc1nc2cc(NC(=O)CCS(=O)(=O)c3ccccc3)ccc2s1	hcDAF-12 act 7.8, DAX1 inh 4.0, hgDAF12 agonist 12 | LXRb hcDAF ctr inactive | hcDAF12 ag inactive
O=C(Nc1nc2ccc(Cl)cc2s1)c1ccco1	hcDAF-12 act 7.4, hgDAF12 agonist 16 | LXRb hcDAF ctr inactive | hcDAF12 ag 6.6 | hgDAF12 ag 17 | LXR ag 2 inactive
Cc1ccccc1-c1ccc(C(=O)Nc2cccc(F)c2)o1	hcDAF-12 act 7.3 | LXRb hcDAF ctr inactive | hcDAF12 ag 5.7
